From PubChem BioAssay
Sampled rows, rich in hits. Any-hit rate of the full collection: about 2.9%.
Pol kappa inh: blocks human DNA polymerase kappa activity | Q9UBT6 | purified Pol kappa, fluorescent DNA synthesis assay, 10 min | Potency, µM (series often up to 107 µM), inactives show at the highest dose activity, negative = inhibition, hits mostly inhibitors | 0.53% of 400,000 active | AID 588579; also: potency is read from the fitted curve at half-maximal effect; % is scaled to controls: 0 for no effect and ±100 for the full control effect
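Enzyme at 10 nM met test compounds for 15 min at room temperature. Substrate addition (50 nM final) began the reaction, which was monitored by fluorescence at 0 and 10 min.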
12-LOX inh: blocks human arachidonate 12S-lipoxygenase; P18054; purified 12hLO, xylenol orange hydroperoxide absorbance; Potency, µM (highest dose often 108 µM), inactives show at the highest dose activity change, negative = inhibition, most hits filed as inhibitors; 1.1% of 580,000 active; AID 1671190; also: potency is read from the fitted curve at half-maximal effect; % is scaled to controls: 0 for no effect and ±100 for the full control effect
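Purified human 12hLO at 150 nM in 25 mM Hepes, 0.01% Triton X-100, pH 7.0, preincubated 15 min at room temperature with compound. Reaction started with 40 uM arachidonic acid, 30 min at room temperature. Hydroperoxide measured by Fe-xylenol orange, 573/405 nm absorbance ratio.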
Pol iota inh: DNA polymerase iota (human) inhibition | Q9UNA4 | Pol iota fluorescent replication assay, 10 min | Potency, µM (series often up to 115 µM), for inactives: top-dose activity, negative = inhibition, usual class: inhibitors | 1% of 390,000 active | AID 588590; also: potency is read from the fitted curve at half-maximal effect
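Fluorescent replication assay read twice, at 0 min and 10 min after adding 50 nM (final) substrate. Enzyme (10 nM) and compounds were first incubated 15 min at room temperature; enzyme-free buffer wells were negative controls.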
PI5P4Ka inh: PI5P4K alpha (human) kinase inhibition; P48426; max response, %; PI5P4Kalpha enzyme, ADP-Glo luminescence, 60 min; hits give low values; 1.2% of 330,000 active; active = max response of -50% or lower; inconclusive = between -30% and -50%; inactive = -30% or higher; also: value at the top dose of about 77 µM; % is scaled to controls: 0 for no effect and ±100 for the full control effect
Target sequence (P48426 whole entry, looked up): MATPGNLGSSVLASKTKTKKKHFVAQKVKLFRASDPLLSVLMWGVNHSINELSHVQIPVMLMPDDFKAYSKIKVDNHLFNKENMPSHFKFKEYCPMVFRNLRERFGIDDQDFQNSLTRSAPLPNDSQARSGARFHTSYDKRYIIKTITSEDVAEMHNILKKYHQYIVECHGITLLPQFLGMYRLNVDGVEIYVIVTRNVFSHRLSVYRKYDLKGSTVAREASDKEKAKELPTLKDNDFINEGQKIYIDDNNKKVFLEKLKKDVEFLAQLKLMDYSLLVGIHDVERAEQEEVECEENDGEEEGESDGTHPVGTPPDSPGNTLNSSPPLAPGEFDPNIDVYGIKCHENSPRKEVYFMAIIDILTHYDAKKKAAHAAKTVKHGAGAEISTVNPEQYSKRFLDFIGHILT
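Enzyme plus substrate dispensed, test compounds pinned in, then ATP (5 microM final) added. After 60 min at RT, ADP-Glo reagent 1 for 45 min and reagent 2 for 30 min preceded luminescence imaging.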
POLB inh: inhibitors of human DNA polymerase beta; P06746; Pol beta primer extension/strand displacement, fluorescence kinetic; Potency, µM (top dose mostly 114 µM), inactives show top-dose activity change, negative = inhibition, actives largely listed as inhibitors; 1.3% of 340,000 active; also: potency is read from the fitted curve at half-maximal effect; % is scaled to controls: 0 for no effect and ±100 for the full control effect
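Kinetic readout of DNA synthesis with strand displacement by Pol beta. Compound and 10 nM enzyme sit 15 min at room temperature; 50 nM substrate starts the reaction, read immediately and at 10 min.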
Pol eta inh: DNA polymerase eta (human) inhibition | recombinant Pol eta, fluorescent DNA replication assay | Q9Y253 | 1.2% of 390,000 active | Potency, µM (titrated, usually from 114 µM), for inactives: at the highest dose activity change, negative = inhibition, actives largely listed as inhibitors; also: potency is read from the fitted curve at half-maximal effect; % is scaled to controls: 0 for no effect and ±100 for the full control effect
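Pol eta (10 nM) was preincubated with compounds for 15 min at room temperature, after which fluorescent replication substrate (50 nM final) was added to start the reaction. Fluorescence was read kinetically at 0 and 10 min.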
The depositor's hits bear a star; ! = a repeat was not active; [ ] = remark or other dose. Unless noted, calls follow the shape of the dose curve; as a rule, active = well fitted inhibition curve with a large enough effect; inconclusive = small, poorly fitted or top-dose-only effect, or another doubt; inactive = no such curve, though single readings can be large or run the other way.

Screening Cn1c(NN)nc2c1c(=O)n(Cc1ccccc1)c(=O)n2C returned Pol kappa inh -16%, 12-LOX inh -8%, Pol iota inh inconclusive, PI5P4Ka inh -58*, POLB inh 40µM* and Pol eta inh inconclusive.
Screening Cc1ccc2nc(-c3ccc(N4C(=NC(=O)CCC(=O)O)SC5CS(=O)(=O)CC54)cc3)sc2c1 (configuration not stated) returned Pol kappa inh inconclusive, Pol iota inh inconclusive, PI5P4Ka inh inconclusive, POLB inh inconclusive and Pol eta inh 3.5µM*.
O=C(c1cc(-c2cccs2)nc2ccccc12)N1CCN(CCN2CCCC2)CC1 was read as 12-LOX inh -52%.
CN(CC(=O)N(C)c1ccccc1C(=O)NCc1ccco1)Cc1ccc(F)cc1 was read as 12-LOX inh -7%.
For COc1ccc(OC)c(NC(=O)NC(c2ccccc2)c2nnc(-c3ccccc3)o2)c1 (configuration not stated) the results were 12-LOX inh -38%.
O=C(/C=C/Nc1cccc(C(F)(F)F)c1)c1ccc(Br)cc1 was read as 12-LOX inh -67%.
Screening Cc1ccc(S(=O)(=O)NC(=O)c2ccc(-c3ccc(-c4ccccc4)cc3)o2)c(C)c1 returned POLB inh 56µM*.
`Cc1c(C(=O)O)cnc2c([N+](=O)[O-])cnn12` gave Pol kappa inh -33%, 12-LOX inh -2%, Pol iota inh 60%, PI5P4Ka inh -55*, POLB inh inconclusive and Pol eta inh inconclusive.
For Cc1ccc(S(=O)(=O)N2Cc3ccccc3CC2C(=O)Nc2ccc3c(c2)OCO3)cc1 (configuration not stated) the results were Pol kappa inh 50µM*, 12-LOX inh 31%, Pol iota inh inconclusive, PI5P4Ka inh -51*, POLB inh 22µM* and Pol eta inh 10µM*.
Screening FC(F)(F)c1cc(-c2ccco2)nc(NCc2ccco2)n1 returned Pol kappa inh inconclusive, 12-LOX inh inconclusive, Pol iota inh inconclusive, PI5P4Ka inh inconclusive, POLB inh inconclusive and Pol eta inh 50µM*.
Screening CC1/C=C/C=C/C=C/C=C/C=C/C=C/C=C/C(OC2OC(C)C(O)C(N)C2O)CC2O[C@@](O)(CC(O)CC(O)C(O)CCC(O)CC(O)CC(=O)OC(C)[C@H](C)C1O)CC(O)C2C(=O)O (some centres not stated) returned Pol kappa inh 3.5µM*.
`Cc1ccc(NC(=O)CN2C(=O)S/C(=C\c3ccc(C(=O)O)cc3)C2=O)cc1` gave Pol kappa inh -3%, 12-LOX inh 0%, Pol iota inh -5%, PI5P4Ka inh -5, POLB inh 39% and Pol eta inh 7%.
Cc1ccc(NC(=O)C2CCN(S(=O)(=O)c3ccc4c(c3)NC(=O)C(C)S4)CC2)c(Cl)c1 (configuration not stated) was read as Pol kappa inh -14%, 12-LOX inh 4%, Pol iota inh 16µM*, PI5P4Ka inh 0, POLB inh inconclusive and Pol eta inh -17%.
`O=S1(=O)CC(N2CCSCC2)CN1Cc1cn(Cc2cccc(C(F)(F)F)c2)nn1` (configuration not stated) gave 12-LOX inh -5% and PI5P4Ka inh 6.
O=C(NC(=S)Nc1cccc(Cl)c1N1CCCCC1)c1ccc2c(c1)OCCO2 was read as Pol kappa inh 6%, 12-LOX inh 16µM*, Pol iota inh 15%, PI5P4Ka inh 33, POLB inh 12% and Pol eta inh -7%.
CN(Cc1cccnc1)c1ccc2ncc(Nc3cc(F)cc(N4CCOCC4)c3)n2n1 was read as 12-LOX inh 4%[176 µM].
Screening COc1cc2c(NC3CCN(C)CC3)nc(N3CCCN(C)CC3)nc2cc1OCCCCN returned Pol kappa inh 79µM* and Pol iota inh 20µM*.
O=C1CC(=C(c2ccccc2)c2ccccc2)C(=O)N1CCCCN1CCN(c2ccccc2)CC1 was read as Pol kappa inh -15%, 12-LOX inh 40µM*, Pol iota inh inconclusive, PI5P4Ka inh -6, POLB inh 4% and Pol eta inh -17%.
Screening COc1ccc2[nH]c(C(=O)NCc3ccccn3)c(C)c2c1 returned 12-LOX inh 0%.
Screening Cc1ccc(C(=O)O/N=C(\N)c2ccccn2)cc1C returned Pol kappa inh -1%, 12-LOX inh 8%, Pol iota inh 93%, PI5P4Ka inh -1, POLB inh 25% and Pol eta inh 6%.
For O=C1C(N2CCOCC2)=C(n2nnc3ccccc32)C(=O)c2ccccc21 the results were Pol kappa inh -7%, 12-LOX inh 0%, Pol iota inh inconclusive, PI5P4Ka inh -10, POLB inh -4% and Pol eta inh 45µM*.
For CC/C(=N/Nc1cccc(C)c1)c1cnnc(SC)n1 the results were Pol kappa inh -19%, 12-LOX inh 7.9µM*, Pol iota inh 13%, PI5P4Ka inh 2, POLB inh inconclusive and Pol eta inh inconclusive.
`O=C(Nc1nnc(SCc2ccc(F)cc2)s1)C1Cc2ccccc2CN1C(=O)c1ccco1` (configuration not stated) gave Pol kappa inh inconclusive, 12-LOX inh 0%, Pol iota inh inconclusive, PI5P4Ka inh inconclusive, POLB inh -34% and Pol eta inh 22µM*.
Screening CSc1ccc(NC(=O)Nc2cccc(-c3ccc(N4CCOCC4)nn3)c2)cc1 returned 12-LOX inh 7%.
Nc1cccc2c1C(=O)N(CC(=O)NC13CC4CC(CC(C4)C1)C3)C2=O was read as Pol kappa inh -2%, 12-LOX inh inconclusive, Pol iota inh -12%, PI5P4Ka inh 3, POLB inh 1% and Pol eta inh -4%.
`O=C(N/N=C/c1cccc(F)c1)C1CC1` gave 12-LOX inh -21%.
O[C@H]1CC[C@@H](Cc2cc(-c3ccc(F)cc3)on2)O[C@@H]1CNCc1ccccn1 was read as 12-LOX inh 131%[176 µM].
For Cc1cc(=O)n2c3ccccc3n(CC(O)CNc3ccc(F)cc3)c2c1C#N (configuration not stated) the results were 12-LOX inh 1%.
`COc1ccc(C(=O)COC(=O)CN2CC(=O)Oc3ccccc32)cc1Br` gave Pol kappa inh -7%, 12-LOX inh 40%, Pol iota inh 25µM*, PI5P4Ka inh -23, POLB inh inconclusive and Pol eta inh -10%.
